EPAC2 ag – qHTS for Agonist of cAMP-regulated guanine nucleotide exchange factor 4 (EPAC2): primary screen | EPAC2 activation, biochemical qHTS; response scale: 100% = 6.5 mM cAMP response | Rap guanine nucleotide exchange factor 4 (Homo sapiens), Q8WZA2 | 360,000 tested, 0.079% active | AID 720711, 2013 | Potency, µM (top dose mostly 154 µM), for the others: at the highest dose activation, most hits filed as activators; also: nearly all actives have a fitted effect of over 50% in size
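Exchange assay: 100 nM EPAC2 with 250 nM Rap1B-BODIPY-GDP and 50 uM GDP. Fluorescence (ex 480/em 540 nm) read every 5 min for 30 min at room temperature. Data normalized to 6.5 mM cAMP as agonist control.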
EPAC2 antag – qHTS for Antagonist of cAMP-regulated guanine nucleotide exchange factor 2 (EPAC2): primary screen | Rap guanine nucleotide exchange factor 4 (Homo sapiens), Q8WZA2 | EPAC2 GEF exchange of Rap1B-BODIPY-GDP, fluorescence | Potency, µM (series often up to 114 µM), without a hit: at the highest dose activity, negative = inhibition, hits mostly inhibitors | 360,000 tested, 0.18% active | AID 720708, 2013; also: % is scaled to controls: 0 for no effect and ±100 for the full control effect; nearly all actives have a fitted effect of over 45% in size
EPAC1 antagonist – qHTS for Antagonist of cAMP-regulated guanine nucleotide exchange factor 3 (EPAC1): primary screen. Rap guanine nucleotide exchange factor 3 (Homo sapiens), O95398. EPAC1 GEF assay, Rap1b-BODIPY-GDP exchange fluorescence. Potency, µM (top dose mostly 115 µM), for inactives: top-dose activity change, negative = inhibition, actives largely listed as inhibitors. 360,000 tested, 0.14% active;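 also: plate controls were vehicle for no effect and positive control for full effect; nearly all actives have a fitted effect of over 50% in size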
Target sequence (O95398 whole entry, looked up): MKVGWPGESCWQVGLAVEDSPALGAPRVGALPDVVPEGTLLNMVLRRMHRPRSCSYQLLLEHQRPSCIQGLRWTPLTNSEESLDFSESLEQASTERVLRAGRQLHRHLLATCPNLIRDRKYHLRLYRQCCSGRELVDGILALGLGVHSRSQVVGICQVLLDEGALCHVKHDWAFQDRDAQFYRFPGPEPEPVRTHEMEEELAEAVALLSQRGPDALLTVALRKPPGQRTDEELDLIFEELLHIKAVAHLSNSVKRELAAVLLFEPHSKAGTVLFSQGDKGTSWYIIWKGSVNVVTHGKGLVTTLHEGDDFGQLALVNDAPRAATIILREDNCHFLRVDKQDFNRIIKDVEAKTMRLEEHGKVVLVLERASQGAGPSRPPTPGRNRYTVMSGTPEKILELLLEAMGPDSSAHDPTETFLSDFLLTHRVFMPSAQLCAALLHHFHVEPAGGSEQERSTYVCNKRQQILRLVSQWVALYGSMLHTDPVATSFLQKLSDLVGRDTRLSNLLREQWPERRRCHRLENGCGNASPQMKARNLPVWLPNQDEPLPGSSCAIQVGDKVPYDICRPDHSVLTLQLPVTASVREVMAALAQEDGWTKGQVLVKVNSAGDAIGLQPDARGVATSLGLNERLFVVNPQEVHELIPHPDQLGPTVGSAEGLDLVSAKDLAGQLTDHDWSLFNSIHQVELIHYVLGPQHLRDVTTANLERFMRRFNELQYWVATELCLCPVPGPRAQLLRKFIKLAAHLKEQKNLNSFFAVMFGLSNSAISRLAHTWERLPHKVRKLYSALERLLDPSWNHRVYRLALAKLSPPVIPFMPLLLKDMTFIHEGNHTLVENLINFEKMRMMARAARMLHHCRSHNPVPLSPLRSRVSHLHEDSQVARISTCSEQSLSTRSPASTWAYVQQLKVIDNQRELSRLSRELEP
EPAC1 agonist – qHTS for Agonist of cAMP-regulated guanine nucleotide exchange factor 3 (EPAC1): primary screen; EPAC1 agonist qHTS, biochemical assay; response scale: 100% = response to 6.5 mM cAMP; Rap guanine nucleotide exchange factor 3 (Homo sapiens), O95398; AID 720707, 2013; 360,000 tested, 0.073% active; Potency, µM (titrated, usually from 154 µM), for inactives: at the top dose activation, usual class: activators; also: nearly all actives have a fitted effect of over 60% in size
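Nucleotide exchange by EPAC1 (100 nM) on Rap1B–BODIPY-GDP (250 nM) in the presence of 50 uM GDP is tracked fluorescently at 480/540 nm over 30 min. Signals are normalized to a 6.5 mM cAMP control.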
The depositor's hits bear a star; i = inactive; u = inconclusive; [ ] = remark or other dose. The list is not random: actives were taken first. Their share in the collection is about 0.39%. Calls follow the shape of the dose curve; as a rule, active = well fitted curve in the direction sought with a large enough effect; inconclusive = small, poorly fitted or top-dose-only effect, or another doubt; inactive = no such curve, though single readings can be large; an effect the other way counts as inactive or inconclusive. Potency is read from the fitted curve at half-maximal effect.

SMILES | EPAC2 ag | EPAC2 antag | EPAC1 antagonist | EPAC1 agonist
N#Cc1c(-c2ccccc2)nc(SCc2cccc(Cl)c2)[nH]c1=O | -11.3% | 89.1µM* | u | -5.0%
Cc1ccc2oc(=O)c(/C=C(\O)CC(C)C)nc2c1 | 5.9% | -8.1% | -14.4% | -2.8%
CCc1nnc(NS(=O)(=O)c2ccc(NC(=S)NC(=O)/C=C/c3ccc([N+](=O)[O-])cc3)cc2)s1 | 0.2% | -2.4% | -0.7% | -1.7%
CCCCOc1c(Br)cc(/C=N/O)cc1OCC | -2.5% | 28.2µM* | u | -10.4%
CC(=O)C1=C(C)OC2(O)c3ccccc3C(=O)C12O (centres undefined) | 20.8% | -24.5% | 79.4µM* | 3.6%
Cc1cccc(N2C(=O)c3cccc4cccc(c34)C2=O)c1 | -2.1% | 5.3% | -1.3% | -5.9%
COC(=O)C1=C(C)NC(C)=C(C(=O)OC)C1c1ccc(-c2cccc([N+](=O)[O-])c2)o1 | 12.5% | -0.9% | -13.4% | 13.4%
Cn1c(=O)c(N)c2c3c(c(Br)ccc31)C(=O)c1ccccc1-2 | u | 29.7% | 30.5% | 112µM*
Cn1c(SCC(=O)Nc2cccc(Br)c2)nnc1-c1cc2ccccc2o1 | 2.7% | 17.5%[57.1 µM] | 11.4% | -7.0%
Cc1ccc(C)c(S(=O)(=O)N2CCN(C(=O)CCCc3c[nH]c4ccccc34)CC2)c1 | 14.7% | -7.2% | -22.3% | 112µM*
O=C(O)c1ccc(NC2=C/C(=N/S(=O)(=O)c3cccs3)c3ccccc3C2=O)cc1 | 18.3% | u | 50.1µM* | -17.6%
CC1=C(C(=O)OCc2ccc3c(c2)OCO3)C(c2ccccc2)NC(=O)N1 (centres undefined) | 100µM* | -7.0% | 2.2% | 7.1%
CCN(CC(=O)Nc1ccccc1C(F)(F)F)C(=O)c1cc(-c2cccs2)nn1-c1ccccc1 | 2.5% | -6.2% | -17.3% | -4.7%
c1ccc(C2=NN(c3ccccc3)CC2)cc1 | 1.2% | -4.6% | -27.2% | -5.8%
CCOC1(OCC)OC(c2ccccc2)=C(C#N)C(C=Cc2ccccc2)C1(OCC)OCC (centres undefined) | 1.7% | -13.5% | -12.7% | -10.5%
COc1ccc(S(=O)(=O)Nc2cc(SCC(=O)O)c(O)c3ccccc23)cc1 | 5.2% | 3.2% | 79.4µM* | 18.7%
N#C/C(=C\c1cn(Cc2ccc(C#N)cc2)c2ccccc12)C(=O)NCc1cccs1 | 79.4µM* | 19.7% | 8.8% | -0.5%
CC1(C(=O)Nc2cccc(C#N)c2)CCN1C(=O)Cc1ccc(-c2ccccc2)cc1 (centres undefined) | 13.0% | -5.5% | -15.9% | 9.1%
CC(C)n1cc(/C=C/c2cc[n+](C)cc2)c2ccccc21 | u | 71.8% | 71.8% | 100µM*
Cc1ccc2oc(=O)c(/C=C(\O)c3ccccc3)nc2c1 | 89.1µM* | 21.0% | 22.7% | 17.9%
O=C1C=C(N2CCCCC2)c2ccccc2C1=O | 17.0% | 35.5µM* | 44.7µM* | 17.4%
Cc1ccc(S(=O)(=O)N2C[C@H]3N(C(=O)OC(C)C)N(C(=O)OC(C)C)C[C@H](OC(=O)NCC4CCCCC4)[C@@]3(O)C2)cc1 | 8.4% | -10.9% | -18.2% | -35.4%
COc1ccccc1Oc1ncnc2c1oc1ccccc12 | 12.0% | 79.4µM* | -18.9% | 15.6%
O=C1NNC(c2ccccc2)=N/C1=C\c1ccco1 | 4.4% | 3.6% | -20.3% | 5.9%
CCc1nc2c(OCc3c(C)noc3C)cccn2c1N(C=O)Cc1ccccc1 | 4.8% | 7.5% | -2.6% | 3.2%
SMILES | EPAC2 ag | EPAC2 antag | EPAC1 antagonist | EPAC1 agonist
COc1cc(NC(=O)c2cc3nc(-c4ccccc4)cc(-c4ccccc4)n3n2)cc(OC)c1OC | 17.9% | -14.5% | 56.2µM* | 7.5%
C#CCOCCOCCOCCNc1nc(N2CCN(C(=O)CCCCCCCCCCNC(=O)Cn3cc(C[C@@H](C)O)nn3)CC2)nc(N2CCN(C(=O)CCCCCCCCCCNC(=O)[C@@H]([C@H](C)CC)n3cc(CCCCCN)nn3)CC2)n1 | 16.1% | -28.5% | 50.1µM* | 19.0%
Cc1ccccc1[C@@]1(C)ON(c2ccccc2C(F)(F)F)C1=O | 4.3% | u | 5.0% | 1.4%
CCOCc1nc(N)nc(N)c1-c1cccc(Cl)c1 | 1.7% | -2.4% | 3.3% | 9.2%
COc1ccc(S(=O)(=O)N2CCCCC2)cc1NC(=O)c1ccccc1 | 5.5% | 6.9% | -5.4% | 10.3%
O=C(O)CN1C(=O)/C(=C\c2ccccc2OCc2ccc(Cl)cc2Cl)SC1=S | -0.6% | u | u | 4.5%
COc1ccc(C(=O)C=Cc2ccc(OCc3ccccc3)c(OC)c2)cc1OC | 8.5% | 3.4% | -5.4% | 6.9%
COc1ccc(S(=O)(=O)N2CCCCC2)cc1NC(=O)c1c(F)cccc1Cl | 1.6% | -14.2% | 56.2µM* | 1.6%
Cc1ccc(C(CCN(Cc2ccccc2)C(=O)c2ccco2)c2ccco2)cc1 (centres undefined) | -2.5% | u | 50.1µM* | 0.2%
C#CCOCCOCCOCCNc1nc(N2CCN(C(=O)CCCCCCCCCCNC(=O)Cn3cc(CCCCCN)nn3)CC2)nc(N2CCN(C(=O)CCCCCCCCCCNC(=O)[C@@H]([C@H](C)O)n3cc(C)nn3)CC2)n1 | 4.6% | 13.5% | -14.7% | 2.2%
CC1(C(=O)Nc2ccccc2)CCN1C(=O)CCc1ccc(Cl)cc1Cl (centres undefined) | 14.1% | -7.8% | -15.2% | 11.0%
COc1cccc(NS(=O)(=O)c2ccc3c(c2)C2C=CCC2C(c2ccc(C(=O)O)cc2)N3)c1 (centres undefined) | -3.9% | 3.2% | 50.1µM* | -7.3%
NC(=O)c1cc2ccc(O)cc2oc1=NCc1ccccc1 | 100µM* | 36.2% | 15.0% | 19.1%
O=c1ccc2c(-c3ccccc3)c3ccc(O)cc3oc-2c1 | 13.6% | i | 148.3% | u
C#CCOCCOCCOCCNc1nc(N2CCN(C(=O)Cn3cc(CCCCN)nn3)CC2)nc(N2CCN(C(=O)Cn3cc(CC(C)O)nn3)CC2)n1 (centres undefined) | 1.9% | 6.2% | 16.7% | -12.0%
CCOC(=O)c1c(-c2ccccc2)csc1NC(=O)C(C)NCc1ccco1 (centres undefined) | 1.3% | 44.7µM* | u | 16.1%
CC(C)(C)NC(=O)C(c1ccccc1F)n1c(=O)c(-c2cc3ccccc3[nH]2)nc2ccccc21 (centres undefined) | -3.3% | -10.1% | -20.5% | -4.4%
O=C1C=C(NCCc2cc(Br)c(O)c(Br)c2)C(=O)c2ncccc21 | -1.1% | 79.4µM* | 50.1µM* | 15.1%
CC(c1nc2ccccc2n1Cc1ccccc1)n1c(-c2cnccn2)nc2ccccc21 (centres undefined) | 1.6% | u | -21.9% | 5.3%
Cc1ccc([C@H]2C[C@@H](O)[C@H](n3cc(COC(=O)c4ccccc4)nn3)CN2C(=O)c2cccs2)cc1 | 26.2% | -0.3% | -18.4% | -14.9%
CCCCNC(=O)C[C@@H]1C[C@@]2(C(=O)OCC)CCCC=C2N(CCC2=CCCCC2)C1=O | 0.4% | -14.4% | 7.1% | -6.8%
Fc1cccc(Cc2c(C3CCCCC3)nc3c4ccccc4ccn23)c1 | 14.1% | 10.1% | 12.3% | 7.3%
